TGFb SMAD3 inh = TGF-b pathway inhibition | HepG2 CAGA-GFP TGF-b/SMAD3 reporter, GFP fluorescence, 18 h; TGF-beta stimulated, 500 pg/mL final | Potency, µM (highest dose often 46.1 µM), inactives show at the top dose activity, negative = inhibition, usual class: inhibitors | 410,000 tested, 1.2% active | AID 588855; also: % is scaled to controls: 0 for no effect and ±100 for the full control effect; nearly all actives have a fitted effect of over 65% in size
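Inhibition of TGF-beta-driven CAGA-GFP reporter expression in HEPG2 cells is measured by cellular GFP fluorescence after 18 h stimulation with 500 pg/mL recombinant TGF-beta in 1% FBS medium at 37 degrees C.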
HepG2 tox = kills HepG2 cells in TGF-b inhibitor counter-screen; 410,000 tested, 0.76% active; Potency, µM (top dose mostly 46.1 µM), inactives show at the top dose activity change, negative = cytotoxicity, most hits filed as cytotoxic; AID 588856; HepG2 CAGA-GFP viability, ATP luminescence, 18 h
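HepG2 CAGA-GFP cells (1000/well, DMEM with 1% FBS) received compound, then TGF-beta at 500 pg/mL final, and were incubated 18 hours at 37 degrees C. Viability was read by CellTiter-Glo luminescence. Media-only wells were set as complete cell-killing and DMSO as no toxicity.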
HT1080-NT tox = kills 2HG-producing HT-1080-NT fibrosarcoma cells | HT-1080-NT fibrosarcoma viability, CellTiter-Glo ATP luminescence, 48 h | Potency, µM (series often up to 46.1 µM), for the others: at the top dose activity, negative = less viability, most hits filed as cytotoxic | 360,000 tested, 1.6% active;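 also: NT is the 2HG producing partner of a matched IDH1 knockdown line; 0% = DMSO-treated cells and -100% = media-only wells without cells; nearly all actives have a fitted effect of over 55% in size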
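Viability by CellTiter-Glo luminescence after 48 h compound exposure at 37C of HT-1080-NT cells (750/well, RPMI, 5% FBS). % activity scaled between DMSO wells and medium-only wells, then curve-fitted and categorized by curve class.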
DT40 TDP1 CPT = growth inhibition of DT40 Tdp1-/-;hTDP1 cells with camptothecin (screen for TDP1 inhibitors) | Potency, µM (titrated, usually from 46.2 µM), for inactives: top-dose activity change, negative = growth inhibition, hits mostly inhibitors | chicken DT40 Tdp1-/-;hTDP1 cells + 20 nM CPT, ATP luminescence, 48 h | 420,000 tested, 12% active; also: % is scaled to controls: 0 for no effect and ±100 for the full control effect; nearly all actives have a fitted effect of over 55% in size
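Chicken DT40 Tdp1-/- cells complemented with human TDP1, 400 cells/well, exposed to compounds plus 20 nM camptothecin for at least 48 h at 37 C; viability read as ATP content by CellTiter-Glo luminescence.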
HT1080 IDH1KD tx = HT-1080 IDH1 knockdown cell toxicity (counter line) | HT-1080 IDH1 knockdown viability, ATP luminescence, 48 h | Potency, µM (doses to about 46.1 µM), for the others: at the top dose activity, negative = toxicity, usual class: cytotoxic | 360,000 tested, 2% active | AID 686971;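 also: 0% = DMSO wells and -100% = cell-free medium wells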
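CellTiter-Glo luminescence after 48 h compound exposure at 37 degrees C of IDH1-knockdown HT-1080 cells in 5% FBS RPMI. %Activity scaled between DMSO wells and cell-free media wells, with curves fitted and assigned curve classes.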
DT40 TDP1 no CPT = qHTS for Inhibitors of human tyrosyl-DNA phosphodiesterase 1 (TDP1): qHTS in cells in absence of CPT. DT40 Tdp1-/- hTDP1 cells, no CPT, ATP luminescence, 48 h. Potency, µM (top dose mostly 46.2 µM), inactives show at the highest dose activity change, negative = growth inhibition, actives largely listed as inhibitors. 420,000 tested, 15% active. AID 686978, 2013; also: % is scaled to controls: 0 for no effect and ±100 for the full control effect; nearly all actives have a fitted effect of over 55% in size
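Luminescent ATP content (CellTiter-Glo) served as the growth readout. Knockout chicken DT40 cells expressing human TDP1 were exposed to compounds without camptothecin for a minimum 48 hr at 37 °C.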
* marks the source's active call; other numbers are inactive results; u = inconclusive; x = no result shown; ! = not confirmed by another sample. Compounds with a hit are over-represented: about 17% of the library has one in this group of screens. Calls follow the shape of the dose curve; as a rule, active = well fitted curve in the direction sought with a large enough effect; inconclusive = small, poorly fitted or top-dose-only effect, or another doubt; inactive = no such curve, though single readings can be large; an effect the other way counts as inactive or inconclusive. Potency is read from the fitted curve at half-maximal effect.

SMILES | TGFb SMAD3 inh | HepG2 tox | HT1080-NT tox | DT40 TDP1 CPT | HT1080 IDH1KD tx | DT40 TDP1 no CPT
O=C(NCc1ccccc1)C1=C[C@H](c2ccc3c(c2)OCO3)C[C@H](OCc2ccc(CO)cc2)O1 | -14% | 1% | -2% | 6.5µM* | -4% | u
Cc1ccc(C)c(S(=O)(=O)N2CCN(C(=O)Cc3ccccc3)CC2)c1 | 6% | -1% | -4% | -10% | -15% | u
Cc1ccc(S(=O)(=O)N(C)c2ccc(OCC(=O)Nc3nnc(C4CC4)s3)cc2)cc1 | 8% | -8% | -1% | -20% | -5% | u
COc1ccc(/C(N)=N/OC(=O)c2cccc([N+](=O)[O-])c2)cc1OC | 23% | -13% | 11% | -26% | 11% | -29%
O=C(C1CCC(Cn2c(=O)c3sccc3n(Cc3cccc(F)c3)c2=O)CC1)N1CCCCC1 (stereo not drawn) | u | -6% | x | u | x | 5.8µM*
CC1=NN(C(=O)Cn2ccc([N+](=O)[O-])n2)C(O)(C(F)(F)F)C1 (stereo not drawn) | 2% | 2% | 9% | 5.8µM* | 6% | 5.8µM*
CN1CCN(C(=O)C[C@H]2C[C@H]3c4cc(NC(=O)NC5CCCCC5)ccc4O[C@H]3[C@@H](CO)O2)CC1 | 16% | 32% | -1% | -3% | 12% | 10%
COCCN1C(=O)CN(S(C)(=O)=O)CC1(C)C(=O)Nc1c(C)cccc1C (stereo not drawn) | x | x | 16% | -5% | 14% | 2%
Cc1c(C(=O)N(C)Cc2nc3ccccc3c(=O)[nH]2)oc2ccccc12 | 9% | -7% | -22% | u | u | 23µM*
CN1C(CC(=O)Nc2ccc(Cl)cc2Cl)c2ccccc2CC1(C)C (stereo not drawn) | -10% | -23% | -13% | 10µM* | u | 16µM*
COc1cc(Cl)c(C)cc1NC(=O)CCn1c(=O)c2cccn2c2cccnc21 | u | 3% | x | u | x | u
COc1cc2c(cc1OC)C(c1cccc([N+](=O)[O-])c1)N(C(=O)c1ccc(F)cc1)CC2 (stereo not drawn) | -21% | 3% | u | 18µM* | u | 13µM*
COc1ccccc1C(=O)NCc1ccc2c(c1)CCN2C(=O)c1cccc(C)c1 | 1% | -2% | x | u | x | u
CN(C)CCCN1C(=O)c2oc3ccc(Cl)cc3c(=O)c2C1c1cccnc1 (stereo not drawn) | 3% | 5% | 2% | 5% | 4% | 1%
N#Cc1c2ccc(O)cc2n2ccccc12 | u | -34% | -23% | u | -3% | 8.2µM*
CCN(CC)CCN(C(=O)CCS(=O)(=O)c1ccccc1)c1nc2cc(C)cc(C)c2s1 | 16µM* | 18µM* | u | 21µM* | u | u
CCOC(=O)COc1ccc2ccccc2c1/C=C/[N+](=O)[O-] | 5µM* | 5.6µM* | 7.3µM* | 5.2µM* | 4.1µM* | 3.7µM*
COc1ccc(-c2cc(C(=O)Nc3nc4c(C)cccc4s3)c3ccccc3n2)cc1OC | -7% | 0% | -9% | 16µM* | u | 21µM*
Cc1ccc(CNc2nc3ccccc3c3nc(-c4cccc(C)c4)nn23)cc1 | 4% | 2% | x | 2% | x | -24%
CCN(CC)S(=O)(=O)c1ccc(N2CCN(C)CC2)c(NC(=O)COc2ccc(F)cc2Cl)c1 | -14% | -30% | -4% | u | -1% | 16µM*
O=S(=O)(Nc1ccc2oc3c(c2c1)CCCC3)c1cc(Cl)ccc1Cl | u | -106% | x | -30% | x | u
Cc1ccc(S(=O)(=O)Nc2cccc(C(=O)N3CCC(C(N)=O)CC3)c2)cc1 | 1% | -15% | -4% | -13% | 1% | -6%
O=C(NCCN1CCOCC1)c1cc(S(=O)(=O)Nc2ccccc2F)c(Cl)cc1Cl | 8% | 3% | 7% | -6% | -1% | 23%
Cc1cc(C)cc(NC(=O)Cc2ccc(-n3cccc3)cc2)c1 | -11% | -35% | 0% | -14% | -12% | -5%

Screening data as filed in PubChem BioAssay.
